Bioassay records as filed in PubChem.
A selection: hits, their analogues and other compounds. The true share with any hit is near 6.8%.
MCF10A rerep = DNA re-replication induction in MCF 10a cells | MCF 10A DNA re-replication, Hoechst nuclear intensity, 48 h | Potency, µM (highest dose often 46.1 µM), without a hit: at the top dose activity, positive = re-replication, hits mostly activators | 350,000 compounds, 2.9% hits | AID 624296; also: % of control where 0% means no effect; nearly all actives have a fitted effect of over 50% in size
KB-3-1 tox = KB-3-1 parental cell cytotoxicity | KB-3-1 viability, CellTiter-Glo ATP luminescence, 72 h | Potency, µM (series often up to 46.1 µM), usual class: cytotoxic | 400,000 compounds, 1.4% hits; also: % is scaled to controls: 0 for no effect and ±100 for the full control effect; nearly all actives have a fitted effect of over 60% in size
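Parental KB-3-1 adenocarcinoma cells in phenol-red-free DMEM with 10% FBS were pin-treated with compounds at several concentrations, incubated 72 h at 37 °C, and viability read by CellTiter-Glo luminescence; concentration-effect curves were fitted after normalization.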
TSG101-PTAP inh = blocks PTAP/TSG101 interaction to inhibit HIV-1 budding; Q99816; Fluorescence polarization, FITC-PTAP peptide / Tsg101 binding; Potency, µM (top dose mostly 115 µM), without a hit: at the top dose activity change, negative = inhibition, most hits filed as inhibitors; 340,000 tested, under 10 active; active = well fitted inhibition curve with a large enough effect in the main read-out, with a control signal flat, not every such curve was filed as active; inconclusive = small, poorly fitted or top-dose-only effect, or effect the other way, or a change in a side signal; inactive = no such curve, though single readings can be large or run the other way; also: % of control where 0% means no effect
Target sequence (Q99816 whole entry, looked up): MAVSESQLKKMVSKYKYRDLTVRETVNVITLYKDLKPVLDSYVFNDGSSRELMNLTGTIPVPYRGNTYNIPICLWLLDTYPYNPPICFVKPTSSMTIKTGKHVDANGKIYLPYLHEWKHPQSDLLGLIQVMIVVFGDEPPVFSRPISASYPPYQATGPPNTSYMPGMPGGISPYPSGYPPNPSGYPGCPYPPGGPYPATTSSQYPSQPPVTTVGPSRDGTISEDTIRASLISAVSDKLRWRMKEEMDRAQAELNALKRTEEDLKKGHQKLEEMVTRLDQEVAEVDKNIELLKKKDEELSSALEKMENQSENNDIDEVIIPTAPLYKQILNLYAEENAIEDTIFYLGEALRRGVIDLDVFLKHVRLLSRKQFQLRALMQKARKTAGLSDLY
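Steps: Tsg101 binding domain dispensed (10 uM final), compounds pinned in DMSO, FITC-labeled PTAP-motif peptide added (50 nM final); after 20 min binding at room temperature, polarization measured.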
SW480 rereplic = DNA re-replication induction in SW480 cells; Potency, µM (series often up to 46.1 µM), for the others: at the top dose re-replication activation, hits mostly activators; SW480 DNA re-replication, Hoechst DNA content imaging, 48 h; 340,000 compounds, 1.8% hits; AID 624297; also: % of control where 0% means no effect; nearly all actives have a fitted effect of over 55% in size
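DNA re-replication was detected as more nuclei of elevated Hoechst intensity after 48 hr exposure to compound (23 nL pinned per well of 250 cells).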
KB-V1 cytotox = KB-V1 MDR subline cytotoxicity. KB-V1 MDR cells viability, CellTiter-Glo, 72 h. Potency, µM (doses to about 46.1 µM), hits mostly cytotoxic. 400,000 compounds, 3.4% hits; also: % is scaled to controls: 0 for no effect and ±100 for the full control effect; nearly all actives have a fitted effect of over 60% in size
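Following 72 h at 37 degrees C with compound, KB-V1 cell viability was read by CellTiter-Glo luminescence, medium being phenol-red-free DMEM plus 10% FBS; concentration-response parameters came from normalized, curve-fitted qHTS data.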
PINK1 modulator = modulators of PINK1 expression; PINK1 immunofluorescence, high-content cytometry, 24 h; Potency, µM (titrated, usually from 76.6 µM), without a hit: top-dose activation (PINK1 increase), actives largely listed as activators; 410,000 compounds, 0.2% hits; AID 624263; active = well fitted activation curve with a large enough effect; inconclusive = small, poorly fitted or top-dose-only effect; cell line not stated here; also: % of control where 0% means no effect; nearly all actives have a fitted effect of over 65% in size
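Decision-based qHTS: stable cells, 24 h exposure to five compound concentrations, CCCP as control. Fixed cells stained for PINK1 plus nuclear, mitochondrial and cell markers, cytometer read.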
* = called active by the depositor; i = inactive; ? = inconclusive; / = no result shown; [ ] = dose if it differs, or a comment. Unless noted, calls follow the shape of the dose curve; as a rule, active = well fitted curve in the direction sought with a large enough effect; inconclusive = small, poorly fitted or top-dose-only effect, or another doubt; inactive = no such curve, though single readings can be large; an effect the other way counts as inactive or inconclusive. Potency is read from the fitted curve at half-maximal effect.

SMILES	MCF10A rerep	KB-3-1 tox	TSG101-PTAP inh	SW480 rereplic	KB-V1 cytotox	PINK1 modulator
Clc1ccc(/C=C/c2ncc3ccccn23)cc1	18.4µM*	i	2.3%	23.1µM*	?	5.3%
CCc1cccc(C)c1NC(=S)NCc1ccc2c(c1)cc(C)n2C	14.6µM*	?	-2.3%	14.6µM*	i	1.8%
COc1cc(NS(=O)(=O)c2ccc3[nH]c4c(c3c2)CCCC4)cc(OC)c1OC	/	0.0651µM*	/	/	?	?
CCCn1c(N2CCN(Cc3ccc(Cl)cc3)CC2)nc2ccccc21	47.9%	i	-11.2%	-2.3%	?	24.0%
C=CCn1c(NCCc2ccccc2)nc2c1c(=O)n(C)c(=O)n2C	6.7%	?	-1.3%	0.1%	9.2µM*	-1.4%
Cc1sc(NC(=O)c2ccco2)c(CN2CCC(C)CC2)c1C	?	?	-2.0%	1.6%[9.22 µM]	i	-1.4%
FC(F)(F)c1nnc(-c2ccccc2)nc1Sc1ccccc1	5.17µM*	i	-0.3%	?	i	4.6%
CCN(C(=O)CN1C(=O)COc2ccc(S(=O)(=O)N3CCOCC3)cc21)c1cccc(C)c1	/	/	/	/	/	-0.8%
CCn1c(-c2ccccc2F)nc2cc(NC(C)=O)cc(C(=O)N3CCCC3c3nccs3)c21 (stereo not drawn)	/	/	/	/	/	-1.1%
CC(=O)C1=C(C)NC(SCC(=O)c2ccc(F)cc2)=C(C#N)C1c1ccco1 (stereo not drawn)	-4.9%	i	-4.1%	-2.3%	i	3.6%[38.3 µM]
CC1CCCCN1C(=O)COC(=O)c1cc([N+](=O)[O-])ccc1N (stereo not drawn)	6.3%	i	2.7%	3.5%	16.4µM*	-2.2%
CCOc1ccccc1NC(=O)Cn1nnc2sc(-c3ccccc3)cc2c1=O	/	i	/	/	i	2.9%
N#Cc1ccc(-c2csc(NNC(=O)c3ccc(Br)cc3)n2)cc1	?	i	-4.1%	5.17µM*	i	20.8%
CCN(CC)S(=O)(=O)c1ccc(N2CCOCC2)c(NC(=O)c2cccc3c(=O)c(C)c(-c4ccccc4)oc23)c1	3.66µM*	i	0.1%	-0.4%	20.6µM*	0.7%
CCN1CCN(C(c2cccnc2)c2c(NC(=O)c3ccco3)sc(C)c2C)CC1 (stereo not drawn)	?	i	-3.4%	-32.4%	i	1.2%
CC1CCN(Cc2nnnn2CCCC(=O)NC(c2ccccn2)C(F)(F)F)CC1 (stereo not drawn)	20.6µM*	i	-3.5%	3.0%	?	5.6%
Cc1cc(C)c2nc(N3CCCC(C(=O)N4CCN(c5ncccn5)CC4)C3)sc2c1 (stereo not drawn)	14.6µM*	?	-1.2%	14.4%	10.3µM*	-3.5%
COc1cc(/C=C/c2ccc3cccc(O)c3n2)cc(Br)c1OC	14.6µM*	14.6µM*	3.3%	?	?	6.8%
COc1ccc(-c2nnc3c4ccccc4c(C)nn23)cc1S(=O)(=O)N1CCN(CCO)CC1	12.9%	?	-5.6%	-4.1%	?	-0.7%[38.3 µM]
COc1ccccc1Cn1c(C2CC(=O)N(c3ccccc3OC)C2)nc2ccccc21 (stereo not drawn)	/	i	/	/	i	-1.1%
COc1cc(CN2CCN(c3cccc(Cl)c3)CC2)cc(OC)c1OC	16.4µM*	3.66µM*	-6.9%	16.4µM*	2.31µM*	6.0%[38.3 µM]
CCOc1ccc(-c2csc(-c3nc(-c4ccc(Br)s4)cs3)n2)cc1	/	i	/	/	i	-0.9%
Cc1cc(CNC(=O)CCN2Cc3cc(Cl)ccc3OC(C)C2)nn1C (stereo not drawn)	/	/	/	/	/	0.1%
CCOC(=O)c1c(C)n(C)c2cc(Br)c(OC)cc12	-1.2%[9.22 µM]	i	-0.7%	-59.5%	?	-1.3%
O=C1/C(=C/c2ccncc2)CCC/C1=C\c1ccncc1	3.66µM*	7.31µM*	3.0%	2.59µM*	?	-1.4%
SMILES	MCF10A rerep	KB-3-1 tox	TSG101-PTAP inh	SW480 rereplic	KB-V1 cytotox	PINK1 modulator
Cc1ccc(S(=O)(=O)N(CCCO)Cc2cc3c(C)ccc(C)c3[nH]c2=O)cc1	-8.2%	i	-7.2%	-4.7%	i	-0.1%[38.3 µM]
CCOC(=O)C1=C(C)N(C)C(C)=C(C(=O)OCC)C1c1ccc(Cl)cc1	23.1µM*	i	1.5%	?	?	5.1%
CSc1ccc(/C=C/c2cc(=O)c3ccccc3[nH]2)cc1	?	i	0.2%	13.2%	3.66µM*	?
CN1C2CCC1/C(=C\c1ccc(F)cc1)C(=O)/C2=C/c1ccc(F)cc1	1.9%	?	-1.1%	?	23.1µM*	6.7%
Cc1cc(OCC(=O)Nc2ccc(F)c(F)c2)nc(C(C)C)n1	?	i	-1.2%	23.1µM*	i	0.4%[38.3 µM]
O=C(Cn1c(=O)oc2cc(S(=O)(=O)NC3CCCC3)ccc21)Nc1ccc(F)c(F)c1	/	i	/	/	i	-0.8%
Cc1ccc(Cl)cc1NC(=O)CNC(=O)N1CC(=O)Nc2ccccc21	-1.2%	i	1.6%	29.1µM*	i	0.1%
NC(=O)c1sc2nc3c(c(-c4cccnc4)c2c1N)CCC3	-0.2%	i	-6.9%	1.8%	i	-5.7%[38.3 µM]
COc1ccc(-c2cccc(-c3nc4ccc(Cl)cn4c3NC3CCCCC3)c2)cc1	14.6µM*	?	5.3%	?	i	1.9%
CC(C)c1ccc(/C=C/C(=O)Nc2ccc(CN3CCOCC3)cc2)cc1	13µM*	?	0.7%	?	16.4µM*	2.7%
O=C(COC(=O)c1ccc(N2CCOCC2)c([N+](=O)[O-])c1)Nc1ccc2c(c1)OCO2	-2.2%	?	-4.8%	-0.2%	8.2µM*	-1.1%
Cc1cc(C)c(CN2C(=O)c3ccccc3S(=O)(=O)c3ccc(C(=O)OCC4CCCO4)cc32)c(C)c1 (stereo not drawn)	/	i	/	/	i	0.1%
COC(=O)CCC(=O)NC(=S)Nc1sc(C)c(C)c1C(N)=O	1.16µM*	0.651µM*	0.5%	?	1.64µM*	17.3%
Cc1ccc(C2=NC(=O)/C(=C/c3cc(O)c(O)c(Br)c3)S2)cc1	?	i	-1.1%	8.2µM*	?	0.5%
COC(=O)N/N=C(\C)c1ccc(OC(F)F)cc1	0.5%	i	-2.2%	-4.3%	?	-3.5%
COc1ccccc1-c1cc(C(=O)NCc2cccs2)no1	26.1%	i	-3.1%	3.4%	i	3.5%
CCOc1ccccc1OCC(=O)NC1CCCCC1	8.9%	i	-5.4%	-24.9%	i	/
COc1cccc(-c2ccc(O)c(CNCc3cccc(OC)c3OC)c2)n1	/	/	/	/	/	0.8%
CN(Cc1cccc2ncccc12)C(=O)c1cnn(-c2ncc3c(n2)-c2ccccc2CC3)c1C1CC1	/	/	/	/	/	0.3%
COc1ccc(NS(=O)(=O)c2cccc(NC(=O)c3ccccn3)c2)cc1	-1.3%	?	-0.8%	-5.0%	10.3µM*	1.1%
O=C(NCc1nnc2n1CCN(Cc1cc(F)cc(F)c1)CC2)c1cccc(F)c1	/	/	/	/	/	4.2%
